Screening data: PubChem BioAssay, several laboratories
ADAM10 inh – ADAM10 inhibition, QFRET primary screen | recombinant ADAM10, EDANS/DABCYL FRET peptide cleavage, 3 h | inhibition, % at 7 µM | actives 0.62% (n = 370,000) | AID 720582;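 active means inhibition above a per-campaign cutoff equal to the mean of compounds falling between control-based bounds plus 3 SD, cut at about 20% in these data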;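 further: 0% = DMSO wells while the 100% control is not disclosed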
PLCb3 inh – inhibitors of human phospholipase C beta3 | Q01970 | Purified PLC-beta3, fluorogenic substrate, fluorescence | inhibition, % at 12.2 µM | actives 0.18% (n = 370,000) | AID 720704;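 further: 0% = median of compound wells on plate and 100% = full blocker control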
ADAM17 inh – ADAM17 inhibition, QFRET primary screen | inhibition, % at 6.95 µM | P78536 | recombinant ADAM17, EDANS/DABCYL FRET peptide cleavage | actives 0.83% (n = 370,000);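 active means inhibition above the mean of compounds lying between control limits plus 3 SD, set per campaign, cut at about 8.5% in these data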;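 further: 0% = DMSO-only wells as the low control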
Target sequence (P78536 215-824 limits assumed): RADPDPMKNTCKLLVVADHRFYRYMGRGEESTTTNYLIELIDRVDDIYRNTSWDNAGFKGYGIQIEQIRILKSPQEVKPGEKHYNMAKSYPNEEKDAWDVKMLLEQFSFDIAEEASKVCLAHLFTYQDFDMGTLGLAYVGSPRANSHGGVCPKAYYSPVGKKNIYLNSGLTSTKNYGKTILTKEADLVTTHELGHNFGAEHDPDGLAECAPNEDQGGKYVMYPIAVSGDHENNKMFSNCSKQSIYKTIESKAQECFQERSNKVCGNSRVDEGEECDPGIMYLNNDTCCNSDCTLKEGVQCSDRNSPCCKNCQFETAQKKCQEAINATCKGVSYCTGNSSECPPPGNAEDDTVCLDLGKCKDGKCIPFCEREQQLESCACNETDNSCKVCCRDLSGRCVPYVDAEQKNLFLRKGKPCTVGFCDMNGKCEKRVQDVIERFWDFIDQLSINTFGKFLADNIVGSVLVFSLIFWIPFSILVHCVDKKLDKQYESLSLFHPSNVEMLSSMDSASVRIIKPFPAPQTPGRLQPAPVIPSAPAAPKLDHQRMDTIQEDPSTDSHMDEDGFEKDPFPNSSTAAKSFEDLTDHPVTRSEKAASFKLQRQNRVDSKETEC
PLCg1 inh – PLC-gamma1 (human) inhibition, primary screen; purified PLC-gamma1, fluorogenic substrate, fluorescence; inhibition, % at 12.2 µM; actives 0.84% (n = 370,000); AID 720700; in the data active means inhibition above about 9.5%
Rce1 inh – yeast Ras-converting enzyme inhibition; Q03530; yeast membranes, quenched prenylated peptide cleavage fluorescence; calls only; actives 0.27% (n = 290,000); AID 2563;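 active means fall in fluorescence gain of 50% or more versus controls, with final raw signal at or below 3038400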;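 further: plate controls were neutral control wells for no effect and wells lacking membranes for full effect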
ADAM10 ctr – counter-screen for ADAM17 exosite inhibitors: inhibitors of human ADAM10. recombinant ADAM10, EDANS/DABCYL FRET peptide cleavage, 3 h. shares compounds with ADAM17 inh. actives 47% (n = 2,900). inhibition, % at 6.95 µM;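 active means mean inhibition over the triplicate runs exceeds the activity threshold set in the earlier primary screen, cut at about 20% in these data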;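 further: 0% = DMSO wells and 100% = marimastat wells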
ADAM17 confirm – confirmation of inhibitors of human ADAM17; shares compounds with ADAM17 inh; recombinant ADAM17, EDANS/DABCYL QFRET peptide cleavage; inhibition, % at 6.95 µM; actives 65% (n = 2,900); AID 743257;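 active means mean inhibition across replicates above the hit cutoff set in the primary screen, cut at about 8.5% in these data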;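 further: 0% = DMSO wells and 100% = marimastat wells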
PLCgamma1 ctr – counter-screen for PLC-beta3 inhibitors: inhibitors of human PLC-gamma1; purified PLC-gamma1, fluorogenic substrate, fluorescence; inhibition, % at 12.3 µM; actives 3.1% (n = 3,300); shares compounds with PLCg1 inh; in the data active means inhibition above about 9.5%
PLCb3 confirm – confirmation of human PLC-beta3 inhibitors | inhibition, % at 12.3 µM | AID 743261 | actives 1% (n = 3,300) | purified PLC-beta3, fluorogenic substrate fluorescence | shares compounds with PLCg1 inh
* hit, by the source's call; i = inactive; . = not tested or not shown. Hits are enriched below; roughly 2.1% of the tested compounds scored in any of these assays. Unless noted, no stated cut-off is given here; in the data, active means inhibition above about 11%; inactive means the rest.

SMILES | ADAM10 inh | PLCb3 inh | ADAM17 inh | PLCg1 inh | Rce1 inh | ADAM10 ctr | ADAM17 confirm | others
COC(=O)C1=C(c2ccc(F)cc2OCc2ccccc2)C[C@@H]2CC[C@H]1N2C(=O)NCc1ccc([N+](=O)[O-])cc1 | 14.5 | 2.4 | 9.0* | 2.8 | . | 30.2* | 19.5*
Cc1cc(O)c2c(c1)OC(C)(C)C1=C2CC(C)CC1 (centres undefined) | 12.1 | -7.4 | 12.1* | 1.6 | i | 30.4* | 14.1*
Cc1cccc(N2C(=O)/C(=C/c3ccc(CN(CCC#N)S(C)(=O)=O)o3)C(=O)NC2=S)c1 | 8.8 | -34.4 | 9.1* | -22.7 | i | 0.4 | 7.2
CCn1cc(C(=O)O)c(=O)c2ccc(C)nc21 | -3.1 | 3.3 | -3.3 | 10.3* | i | . | . | PLCgamma1 ctr=-4.9;PLCb3 confirm=-5.8
CCn1cc(C(=O)NCc2ccccc2)c2ccccc21 | 3.8 | -7.3 | 2.1 | -0.4 | i | . | .
CC(C)C[C@H]1N=C(c2ccccc2)c2ccccc2N(CC(=O)NC(C)(C)C)C1=O | -0.3 | 4.7 | -2.4 | 0.6 | . | . | .
O=c1[nH]c2ccccc2n1C1CCN(C(c2ccccc2OC(F)(F)F)c2nnnn2Cc2ccccc2)CC1 (centres undefined) | 13.3 | -7.7 | 11.7* | 1.2 | . | 41.8* | 20.3*
COc1ccc(C(=O)Nc2cccc(S(=O)(=O)NCc3ccco3)c2)cc1 | 11.2 | -2.9 | 8.7* | 1.5 | . | 22.6* | 15.4*
COc1ccc(CCNCc2c(OC)ccc3ccccc23)cc1 | 5.1 | 4.3 | 3.2 | 9.6* | i | . | . | PLCgamma1 ctr=36.7*;PLCb3 confirm=1.6
CC(Cl)(Cl)/C(=N/P(=S)(N1CCOCC1)N1CCOCC1)N1CCOCC1 | 4.0 | -7.2 | 0.8 | 4.1 | i | . | .
CC(C)c1ccc(-n2c(O)c(C=NC(CCS(C)=O)C(=O)O)c(=O)[nH]c2=S)cc1 (centres undefined) | 13.7 | -1.3 | 9.2* | 8.3 | i | 15.6 | 8.1
CSCCC(c1nnnn1Cc1ccccc1)N1CCC2(CC1)C(=O)NCN2c1ccccc1 (centres undefined) | 8.5 | 1.3 | 10.9* | 11.1* | . | 8.4 | 6.0 | PLCgamma1 ctr=-0.9;PLCb3 confirm=-0.5
O=C(c1cc2c(s1)CCCCCC2)N1CCC2(CC1)OCCO2 | 3.2 | 4.6 | 8.7* | 2.3 | i | 2.9 | 11.7*
COc1cc(/C=C2\C[C@H]3[C@@H]4CC=C5C[C@@H](N6CCCC6)CC[C@]5(C)[C@H]4CC[C@]3(C)[C@H]2O)cc(OC)c1OC | 0.6 | -6.6 | -0.9 | -4.6 | . | . | .
C[C@H](NC(=O)OCc1ccccc1)C(=O)NC(Cc1ccccc1)P(=O)(Oc1ccccc1)Oc1ccccc1 (some centres undefined) | 13.1 | 1.7 | 2.6 | 0.9 | . | . | .
CSCCC(c1nnnn1C1CCCC1)N1CCC(n2c(=O)[nH]c3ccccc32)CC1 (centres undefined) | 4.4 | -0.9 | 9.2* | 10.1* | . | 15.8 | 10.7* | PLCgamma1 ctr=-2.5;PLCb3 confirm=3.0
CC(=O)C1=C(C)OC2=C(C(=O)CCC2)[C@@]12C(=O)N(C)c1ccccc12 | -3.0 | 2.2 | -1.1 | 1.4 | . | . | .
CN1C(=O)N(C)C(=O)C(NS(=O)(=O)c2ccc(N)cc2)(c2ccccc2)C1=O | -0.5 | 5.0 | 3.7 | 8.0 | . | . | .
COC(=O)C1=C(c2cc3ccccc3o2)C[C@@H]2CC[C@H]1N2C(=O)NCc1ccc(C(F)(F)F)cc1 | 1.8 | -0.4 | -0.9 | 0.9 | i | . | .
CCCC12CN3CC(CCC)(CN(C1)C3c1ccccn1)C2=O (centres undefined) | 1.1 | -0.8 | -4.0 | 2.9 | i | . | .
COC(=O)C1=C(c2ccc(F)cc2OCc2ccccc2)C[C@@H]2CC[C@H]1N2C(=O)NCc1ccc(C)cc1 | 13.6 | 1.0 | 5.2 | 0.0 | . | . | .
O=C1CC[C@@]2(O)[C@H]3Cc4ccc(O)c5c4[C@@]2(CCN3CC2CC2)[C@H]1O5 | 1.6 | 3.9 | -1.3 | -0.3 | i | . | .
COc1ccc(-n2nnnc2C(c2cc3ccccc3o2)N2CCC(n3c(=O)[nH]c4ccccc43)CC2)cc1 (centres undefined) | 18.0 | -7.4 | 9.6* | -0.9 | . | 28.3* | 12.9*
CO[C@H]1C=C2CCN(C)[C@H]2C2c3cc4c(cc3C(=O)O[C@@H]21)OCO4 (some centres undefined) | -25.3 | -10.8 | -14.4 | -4.3 | . | . | .
CN1CCN(c2ccc(Cl)cc2N)CC1 | -8.6 | -1.7 | -0.4 | 1.2 | i | . | .
SMILES | ADAM10 inh | PLCb3 inh | ADAM17 inh | PLCg1 inh | Rce1 inh | ADAM10 ctr | ADAM17 confirm | others
CC1CCC/C=C/C2CC(O)CC2C(O)/C=C/C(=O)O1 (centres undefined) | -0.5 | 6.7 | 2.8 | 14.7* | i | . | . | PLCgamma1 ctr=-7.9;PLCb3 confirm=-1.8
CC(C)CN1CCN(Cc2ccc(F)cc2Cl)CC1CCO (centres undefined) | 1.9 | -10.6 | -4.7 | -2.0 | i | . | .
COC(=O)CC(NC(=S)N1CC2C[C@@H](C1)Cn1c2cccc1=O)C(=O)OC (some centres undefined) | 0.5 | -0.9 | 4.3 | -0.2 | i | . | .
CC(C)=CCc1c(O)cc2c(c1O)C(=O)CC(c1ccc(O)cc1)O2 (centres undefined) | 19.3 | 3.0 | 9.3* | 2.4 | i | 37.2* | 19.8*
O=c1[nH]c2ccccc2n1C1CCN(C(c2cccs2)c2nnnn2Cc2ccccc2)CC1 (centres undefined) | 12.8 | 2.9 | 11.1* | 3.3 | . | 37.6* | 18.5*
NNc1n[nH]c(=S)n1N | -2.6 | -4.5 | -3.0 | 3.5 | i | . | .
CSCCC(c1nnnn1C1CCCCC1)N1CCC(n2c(=O)[nH]c3ccccc32)CC1 (centres undefined) | 8.5 | 6.0 | 6.1 | 4.6 | . | . | .
CCc1sc(C(=O)N2CCC3(CC2)OCCO3)cc1Br | -2.7 | -0.6 | -2.6 | 2.2 | i | . | .
C[C@H]1CC[C@H]2NCCN[C@H]2C1 | -3.0 | -7.8 | -4.8 | 1.1 | i | . | .
N#CC1c2ccccc2-n2nncc2CN1S(=O)(=O)c1ccccc1 (centres undefined) | 4.1 | 4.4 | 3.5 | 10.6* | . | . | . | PLCgamma1 ctr=-6.8;PLCb3 confirm=-4.9
C[C@H]1CCC/C=C/C2C[C@H](O)CC2[C@H](O)/C=C/C(=O)O1 (some centres undefined) | . | . | . | . | i | . | .
O=P(/C(=N/O)N1CCCCC1)(N1CCOCC1)N1CCOCC1 | 4.2 | 4.2 | 4.0 | 9.6* | i | . | . | PLCgamma1 ctr=7.7;PLCb3 confirm=2.0
CC(c1ccccc1)n1cncc1C(=O)O (centres undefined) | 3.0 | 5.7 | 9.4* | 10.9* | i | 15.2 | 10.8* | PLCgamma1 ctr=-6.4;PLCb3 confirm=-4.6
